Source: PubChem BioAssay
SRC1 TRFRET art: TR-FRET detection interference compounds, primary screen, artefact control for PPARgamma SRC-1 recruitment agonists, biochemical, TR-FRET emission ratio; TR-FRET detection artefact counter-screen; hits give high values; TR-FRET ratio at 8 µM; 99,000 tested, 0.34% active; AID 1051, 2008; in the data active = TR-FRET ratio above about 2300
SRC2 TRFRET art: TR-FRET signal artefacts, primary screen, artefact control for PPARgamma SRC-2 agonist project, biochemical. 200,000 tested, 0.4% active. AID 1049, 2008. TR-FRET ratio at 8 µM. TR-FRET artefact counter-screen; hits give high values
PPARg SRC-1 ag: PPARgamma agonists recruiting SRC-1 coactivator, primary screen, biochemical | Peroxisome proliferator-activated receptor gamma (Homo sapiens), P37231 | PPARgamma-SRC-1 coactivator recruitment biochemical assay | activation, % at 8 µM | 200,000 tested, 0.41% active; in the data active = activation above about 19%;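 also: 0% = DMSO and 100% = reference agonist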
Target sequence (P37231 whole entry, looked up): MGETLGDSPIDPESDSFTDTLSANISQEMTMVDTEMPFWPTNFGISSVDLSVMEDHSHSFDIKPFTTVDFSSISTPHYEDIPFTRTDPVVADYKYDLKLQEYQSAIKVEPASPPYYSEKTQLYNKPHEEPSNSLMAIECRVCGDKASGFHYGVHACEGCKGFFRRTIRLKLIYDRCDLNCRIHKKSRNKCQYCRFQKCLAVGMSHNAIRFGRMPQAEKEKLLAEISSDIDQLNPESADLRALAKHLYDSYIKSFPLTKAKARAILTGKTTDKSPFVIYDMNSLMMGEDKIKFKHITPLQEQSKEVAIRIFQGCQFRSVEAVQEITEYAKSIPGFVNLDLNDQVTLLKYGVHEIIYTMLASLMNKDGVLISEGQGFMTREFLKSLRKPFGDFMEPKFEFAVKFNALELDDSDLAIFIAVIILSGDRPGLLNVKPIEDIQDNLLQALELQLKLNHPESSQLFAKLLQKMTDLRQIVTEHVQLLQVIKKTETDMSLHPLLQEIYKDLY
SRC3 TRFRET art: TR-FRET detection interference compounds, artefact control for PPARgamma SRC-3 recruitment agonists, biochemical, TR-FRET ratio | TR-FRET artefact counter-screen, PPARgamma/SRC-3 format; hits give high values | TR-FRET ratio at 8 µM | 99,000 tested, 0.39% active | AID 1048, 2008
PPARg SRC2 recr: agonists of PPARg-SRC-2 recruitment, primary screen, biochemical, HTS; Peroxisome proliferator-activated receptor gamma (Homo sapiens), P37231; PPARgamma LBD-SRC-2 recruitment; activation, % at 8 µM; 200,000 tested, 0.34% active; AID 1032, 2008; in the data active = activation above about 22%;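 also: 0% = vehicle and 100% = reference agonist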
PPARg SRC-3 ag: PPARgamma agonists recruiting SRC-3 coactivator, primary screen, biochemical | 200,000 tested, 0.26% active | activation, % at 8 µM | biochemical PPARgamma/SRC-3 coactivator recruitment assay; in the data active = activation above about 23%;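 also: 0% = DMSO and 100% = reference agonist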
Starred values were filed as active, the others as inactive. Shown are actives, neighbours in structure and some others; about 0.9% of the full set was active somewhere. Rule as the data show it, unless noted: active = TR-FRET ratio above about 2000; inactive = the rest.

What do the screens show for `NS(=O)(=O)c1ccc(N/C=C\C(=O)c2ccc(F)cc2)cc1`?
SRC1 TRFRET art: 1676; SRC2 TRFRET art: 1546; PPARg SRC-1 ag: -2.5; SRC3 TRFRET art: 1596; PPARg SRC2 recr: -8.7; PPARg SRC-3 ag: -1.9

How did O=C(COc1ncnc2ccccc12)NCc1ccco1 do in these assays?
SRC1 TRFRET art: 1981; SRC2 TRFRET art: 1549; PPARg SRC-1 ag: 7.5; SRC3 TRFRET art: 1887; PPARg SRC2 recr: 1.7; PPARg SRC-3 ag: 2.2

How did CCOC(=O)c1sc2nc(C(C)C)c3c(c2c1N)CCC3 do in these assays?
SRC1 TRFRET art: 1548; SRC2 TRFRET art: 1511; PPARg SRC-1 ag: 1.6; SRC3 TRFRET art: 1558; PPARg SRC2 recr: -2.0; PPARg SRC-3 ag: 1.4

How did O=C(c1cc(-c2ccccn2)nc2c(Cl)cccc12)N1CCN(S(=O)(=O)c2ccccc2)CC1 do in these assays?
SRC1 TRFRET art: 2197; SRC2 TRFRET art: 2813*; PPARg SRC-1 ag: 10.4; SRC3 TRFRET art: 3978*; PPARg SRC2 recr: 0.3; PPARg SRC-3 ag: 4.7

What do the screens show for `CCc1ccc(N/C(N)=N/c2nc(CSc3ccccn3)cc(=O)[nH]2)cc1`?
SRC1 TRFRET art: 2062; SRC2 TRFRET art: 1924; PPARg SRC-1 ag: 5.3; SRC3 TRFRET art: 2114*; PPARg SRC2 recr: 16.8; PPARg SRC-3 ag: 5.3

Results for O=C(CCCCCn1c(=S)[nH]c2ccc(N3CCOCC3)cc2c1=O)NCc1ccccc1Cl ?
SRC1 TRFRET art: 1939; SRC2 TRFRET art: 1729; PPARg SRC-1 ag: 6.8; SRC3 TRFRET art: 3063*; PPARg SRC2 recr: 9.4; PPARg SRC-3 ag: 12.8

Results for CC(C)(C)c1ccc(OCCOCCn2cnc3ccccc3c2=O)cc1 ?
SRC1 TRFRET art: 1652; SRC2 TRFRET art: 1543; PPARg SRC-1 ag: -5.7; SRC3 TRFRET art: 1612; PPARg SRC2 recr: -4.0; PPARg SRC-3 ag: 1.1

How did CCOc1ccc(N/C=C/C(=O)c2ccc3ccccc3c2)c([N+](=O)[O-])c1 do in these assays?
SRC2 TRFRET art: 1478; PPARg SRC-1 ag: -6.4; PPARg SRC2 recr: -2.6; PPARg SRC-3 ag: -1.2

Results for Cn1nc(-c2ccccc2)c(C(=O)Nc2ccc(C(F)(F)F)cc2)c1Cl ?
SRC2 TRFRET art: 1625; PPARg SRC-1 ag: 5.0; PPARg SRC2 recr: 1.4; PPARg SRC-3 ag: 32.2*

How did COC(=O)c1cc(Cl)c(NC(=O)c2ccc(C(C)(C)C)cc2)cc1OC do in these assays?
SRC2 TRFRET art: 1607; PPARg SRC-1 ag: 4.8; PPARg SRC2 recr: 8.2; PPARg SRC-3 ag: 19.7

How did Cc1cc(N2CCC(C(=O)NC3CCCCC3)CC2)nc(-c2ccccc2)n1 do in these assays?
SRC1 TRFRET art: 1560; SRC2 TRFRET art: 1528; PPARg SRC-1 ag: 5.9; SRC3 TRFRET art: 2155*; PPARg SRC2 recr: 3.8; PPARg SRC-3 ag: 9.8

How did COc1cnn(-c2ccccc2)c(=O)c1SCc1ccc(Cl)c(Cl)c1 do in these assays?
SRC2 TRFRET art: 1521; PPARg SRC-1 ag: 4.8; PPARg SRC2 recr: -3.7; PPARg SRC-3 ag: 16.3

What do the screens show for `Cc1nc(N2CCN(S(=O)(=O)c3ccccc3C#N)CC2)c2c(-c3cccs3)csc2n1`?
SRC1 TRFRET art: 2227; SRC2 TRFRET art: 1511; PPARg SRC-1 ag: -0.3; SRC3 TRFRET art: 2725*; PPARg SRC2 recr: -0.7; PPARg SRC-3 ag: -0.7

How did CCOC(=O)n1cc(-c2cnc(CNC(=O)C(C)(c3ccccc3)c3ccccc3)o2)c2ccccc21 do in these assays?
SRC1 TRFRET art: 1619; SRC2 TRFRET art: 1921; PPARg SRC-1 ag: 8.6; SRC3 TRFRET art: 1588; PPARg SRC2 recr: 28.3*; PPARg SRC-3 ag: -2.8

Results for COc1ccc(/C(O)=C2\C(=O)C(=O)N(c3cc(C)on3)C2c2ccc(OC)c(OC)c2)cc1OC (stereo unspecified) ?
SRC2 TRFRET art: 1427; PPARg SRC-1 ag: 7.6; PPARg SRC2 recr: 5.5; PPARg SRC-3 ag: -4.2

Results for Cc1ccc(C(=O)Nc2ccc(N3CCCC3)cc2)cc1 ?
SRC1 TRFRET art: 1942; SRC2 TRFRET art: 1744; PPARg SRC-1 ag: 22.3*; SRC3 TRFRET art: 1531; PPARg SRC2 recr: 4.8; PPARg SRC-3 ag: 6.1

Results for COC(=O)C1=C(C)NC(=O)CC1c1cc2c(cc1Br)OCO2 (stereo unspecified) ?
SRC1 TRFRET art: 1895; SRC2 TRFRET art: 1470; PPARg SRC-1 ag: -1.3; SRC3 TRFRET art: 2175*; PPARg SRC2 recr: -2.7; PPARg SRC-3 ag: 5.9

How did COc1cccc(/C=N/NC(=O)c2csc(-n3nc(C)cc3C(F)(F)F)n2)c1 do in these assays?
SRC2 TRFRET art: 1596; PPARg SRC-1 ag: 3.6; PPARg SRC2 recr: 9.4; PPARg SRC-3 ag: 26.7*

Results for O=C(N/N=C/c1cnc(N2CCCCC2)s1)c1ccc(Cl)cc1 ?
SRC1 TRFRET art: 1954; SRC2 TRFRET art: 1811; PPARg SRC-1 ag: 21.1*; SRC3 TRFRET art: 1706; PPARg SRC2 recr: 6.3; PPARg SRC-3 ag: 4.5

Results for O=C(O)CCCCCn1c(SCC(=O)N2CCCC2)nc2ccsc2c1=O ?
SRC2 TRFRET art: 1513; PPARg SRC-1 ag: 2.3; PPARg SRC2 recr: 3.1; PPARg SRC-3 ag: 2.9

Results for CCCC(=O)C1=C(O)C(C(=O)OC)C(C)(C)CC1=Nc1ccc(N)cc1 (stereo unspecified) ?
SRC2 TRFRET art: 1498; PPARg SRC-1 ag: 4.7; PPARg SRC2 recr: 1.6; PPARg SRC-3 ag: 1.1

How did c1cncc(-c2nc(N3CCOCC3)c3ccccc3n2)c1 do in these assays?
SRC2 TRFRET art: 1467; PPARg SRC-1 ag: -12.4; PPARg SRC2 recr: -2.4; PPARg SRC-3 ag: 2.8

How did CCN(CC)S(=O)(=O)c1cccc(-c2n[nH]c(=S)n2C)c1 do in these assays?
SRC1 TRFRET art: 1851; SRC2 TRFRET art: 1748; PPARg SRC-1 ag: 5.6; SRC3 TRFRET art: 1494; PPARg SRC2 recr: 1.3; PPARg SRC-3 ag: 0.5

What do the screens show for `S=c1[nH]nc(-c2ccccc2)n1C1C=CCCC1` (stereo unspecified)?
SRC1 TRFRET art: 2316*; SRC2 TRFRET art: 1669; PPARg SRC-1 ag: 5.4; SRC3 TRFRET art: 1754; PPARg SRC2 recr: 3.4; PPARg SRC-3 ag: -4.3

Results for Cc1ccc(C(=O)Nc2ccc(N3CCN(C)CC3)nc2)cc1 ?
SRC1 TRFRET art: 1672; SRC2 TRFRET art: 1611; PPARg SRC-1 ag: 0.4; SRC3 TRFRET art: 1551; PPARg SRC2 recr: 8.4; PPARg SRC-3 ag: 5.6

What do the screens show for `COCc1cc(C)nc(Nc2ccc(C)cc2C)c1C#N`?
SRC2 TRFRET art: 1983*; PPARg SRC-1 ag: 13.8; PPARg SRC2 recr: 18.7; PPARg SRC-3 ag: 14.1

What do the screens show for `COC(=O)c1ccc(C(=O)OC)c(NC(=O)c2cc3ccccc3o2)c1`?
SRC2 TRFRET art: 1501; PPARg SRC-1 ag: 23.6*; PPARg SRC2 recr: 3.7; PPARg SRC-3 ag: -3.7

What do the screens show for `COc1cccc(OC)c1-c1nn2c(-c3cc(-c4ccccc4)n[nH]3)nnc2s1`?
SRC2 TRFRET art: 1895; PPARg SRC-1 ag: 19.6*; PPARg SRC2 recr: 8.6; PPARg SRC-3 ag: 8.0

How did CC(=O)Nc1nc(C)c(C(C)=O)s1 do in these assays?
SRC2 TRFRET art: 1792; PPARg SRC-1 ag: 4.6; PPARg SRC2 recr: 6.7; PPARg SRC-3 ag: 20.2
